This is an account of results in PubChem BioAssay (NCATS).

Records with an inconclusive call do not appear. Where a call stands in place of a potency, no number is given. Calls of active or inactive are those of the source. The call rests on the fitted dose curve; in most records, active means well fitted inhibition curve with a large enough effect; inconclusive means small, poorly fitted or top-dose-only effect; inactive means flat fitted curve, though single readings scatter.

Calcium and integrin-binding protein 1 (Homo sapiens), sequence (Q99828 whole entry, looked up): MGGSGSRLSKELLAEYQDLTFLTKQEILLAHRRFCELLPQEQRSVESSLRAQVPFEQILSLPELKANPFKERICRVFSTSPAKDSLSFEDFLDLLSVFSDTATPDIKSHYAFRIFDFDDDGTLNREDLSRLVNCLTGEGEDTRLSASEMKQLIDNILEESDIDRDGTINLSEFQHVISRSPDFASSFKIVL

The test deals with Calcium and integrin-binding protein 1 (Homo sapiens) (UniProt Q99828). In words: Primary qHTS for Identification of Calcium Integrin Binding Protein 1 (CIB1) Competitor (AID 1508620).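 Further: GST tagged CIB1 binding a fluorescein labelled alphaIIb integrin peptide tracer; top concentration of the series differs between compounds.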 To be noted: CIB1-GST / FITC-alphaIIb peptide fluorescence polarization; series mostly up to 114 µM. Put shortly:
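Fluorescence polarization competition: CIB1-GST (1 uM final) preincubated with compound 15 min at room temperature, then FITC-labeled alphaIIb peptide (100 nM final) added for another 15 min. Polarization read at Ex 480/Em 540.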
For orientation: Quantitative high-throughput screening tests each substance at several concentrations.
Turning to `Fc1cc(-c2nc(Nc3ccc(F)c(F)c3)c3ccccc3n2)ccn1`, the Potency entry is “inactive”.

For the compound `COc1ccc(C2Nc3ccccc3C(=O)N2Cc2ccco2)cc1COc1ccccc1` (centres undefined), the Potency entry was “inactive”.

For the compound `O=C(Nc1ccc(Cl)c(Cl)c1)Nc1nc(-c2ccncc2)cs1`, the Potency result is “inactive”.

As to `O=C(Nc1ccc(-c2nc3ccccc3[nH]2)cc1)c1ccc2sccc2c1`, the Potency entry is “inactive”.

For the compound `O=C(COc1ccccc1Br)NCCc1nc2ccccc2[nH]1`, the Potency result was “inactive”.

`CCN(CC)C(=O)COC(=O)c1ccc(S(C)(=O)=O)c([N+](=O)[O-])c1`: the Potency result was “inactive”.

Regarding `O=S(=O)(c1ccc2c(c1)OCCCO2)N1CCN(S(=O)(=O)c2c(F)cccc2F)CC1`, the Potency result was “inactive”.

Take `CC(=O)Nc1sc2c(c1-c1nc3ccccc3s1)CCN(C(C)C)C2`: the Potency result was “inactive”.

In the case of `O=C(CSc1nc2ccccc2[nH]1)N1CCOCC1`, the Potency result was “inactive”.

`N#Cc1ccc(-c2ccc(=O)n(CC(=O)NCCc3ccccc3)n2)cc1`: the Potency entry was “inactive”.

In the case of `Cc1ccc(OCCn2c(CCNC(=O)c3ccccc3Br)nc3ccccc32)cc1`, the Potency entry was “inactive”.

As to `Nc1ncnc2c1ncn2[C@@H]1O[C@H](CN[S+](=O)([O-])NC(=O)c2cccc(-c3noc(-c4ccccc4F)n3)c2)[C@@H](O)[C@H]1O`, the Potency entry is “inactive”.

Consider `O=[S+]([O-])(Nc1ccc(N2CCNCC2)cc1)c1ccc(NCc2cccc(Cl)c2O)cc1`, for which the Potency entry was “inactive”.

`O=c1c2ccccc2nc2sc(Nc3ccc4c(c3)OCO4)nn12`: the Potency entry is “inactive”.

For `Cc1cc(NCc2ccc(NC(=O)Cc3ccc(Cl)c(Cl)c3)cc2)no1`, the Potency result was “inactive”.

As to `Cc1cccc(CNc2ccc(S(=O)(=O)Nc3nccs3)cc2)c1O`, the Potency entry is “inactive”.

As for `CC(C)CN1CCN(C(=O)COC(=O)c2ccc(S(C)(=O)=O)c([N+](=O)[O-])c2)CC1`, the Potency entry is “inactive”.

Consider `N#Cc1c(-c2ccc(OCCOCCOCCN)cc2)no[n+]1[O-]`, for which the Potency result was “inactive”.

Consider `O=C(c1ccccc1)N(C(=O)c1ccccc1)c1ncnc2c1C(c1ccccc1)c1c(ccc3ccccc13)O2` (centres undefined), for which the Potency entry is “inactive”.

Consider `CC(C)(C)OC(=O)NCc1nnc(-c2cc3ccccc3[nH]2)s1`, for which the Potency result was “inactive”.

Take `COc1ccc(C2Nc3ccccc3C(=O)N2Cc2ccc(C(F)(F)F)o2)cc1COc1c(C)cccc1C` (centres undefined): the Potency entry was “inactive”.

`Cc1nnc(-c2cnn(C)c2N)n1CCCn1cccc1`: the Potency entry is “inactive”.

On to `COc1ccc(OC)c(C2=Nn3c(nnc3-c3ccccc3OC)SC2)c1`, for which the Potency result is “inactive”.

Turning to `O=C(Nc1ccc(Cl)c(C(F)(F)F)c1)Nc1cccc(-c2ccncc2)n1`, the Potency entry is “inactive”.

As for `CC(=O)Nc1sc2c(c1-c1ccc3c(c1)OCO3)CCNC2`, the Potency result is “inactive”.

Regarding `COc1cccc(C2c3c(ncn(-c4ccccc4-c4ccccc4)c3=N)Oc3ccc4ccccc4c32)c1` (centres undefined), the Potency result is “inactive”.

For the compound `Cc1ccccc1C(=O)N1CCc2cc(-c3nc(NC(=O)CC4CCCCC4)sc3C)ccc21`, the Potency result was “inactive”.

Take `COc1cc(OC)cc(-c2nnc3n2N=C(c2cc(OC)ccc2OC)CS3)c1`: the Potency entry was “inactive”.

For the compound `CC(C)(C)OC(=O)Cc1nnc(-c2nc3ccccc3[nH]2)o1`, the Potency entry was “inactive”.

As to `O=C(/C=C/c1ccc(Cl)cc1)Nc1cccc([S+](=O)([O-])Nc2ccccc2F)c1`, the Potency entry is “inactive”.

`O=C(Nc1ncc([S+](=O)([O-])N2CCOCC2)s1)c1cccc(Br)c1`: the Potency entry was “inactive”.

Regarding `C/C(=C\c1cccc(C(F)(F)F)c1)C1Nc2cccc3cccc(c23)N1`, the Potency entry is “inactive”.

In the case of `Fc1ccc(-c2nnc(CCCCSc3nnc(-c4cccc5ccccc45)o3)o2)cc1`, the Potency result is “inactive”.

Consider `CC(=O)Nc1ccc(S(=O)(=O)N2CCN(c3ccc(C(C)=O)cc3)CC2)cc1`, for which the Potency result was “inactive”.

`Oc1ccc(COCc2ccccc2)c2cccnc12`: the Potency result was “inactive”.

Consider `O=C(Nc1ccc(Cl)c(Cl)c1)Nc1ccnc(-c2ccncc2)n1`, for which the Potency result is “inactive”.

Turning to `O=C1CCc2cc(S(=O)(=O)Nc3ccc(Cl)c(Cl)c3)ccc2N1`, the Potency result is “inactive”.

With `Cc1cccc(-n2cnc3cc(C(=O)NC4CCCCC4)ccc32)c1`, the Potency result was “inactive”.

For `Cn1ncc(-c2nnc(-c3ccccc3)n2CCCn2ccnc2)c1N`, the Potency result was “inactive”.
